TEAD-YAP inh: TEAD-YAP interaction inhibition | 1.4% of 640,000 active | inhibition, % at 9.12 µM | AID 1259422 | HEK-TIYL cells, TEAD-Gal4/YAP UAS-luciferase luminescence; in the data active = inhibition above about 32%;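 also: 0% = median of test compound wells and 100% = reference inhibitor wells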
FBW7 activator: human FBW7 E3 ligase activation, primary screen | AlphaScreen FBW7–phospho-cyclin E peptide binding, activator screen | normalized activity (activation), % at 26.1 µM | 0.13% of 650,000 active | AID 1259310; in the data active = normalized activity above about 1.9%;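 also: purified mutant Fbw7 with reduced substrate affinity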
MITF inh: inhibitors of human MITF. O75030. AlphaScreen MITF homodimerization, bead proximity signal. inhibition, % at 2.6 µM. 0.91% of 650,000 active. AID 1259374; in the data active = inhibition above about 50%;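 also: 0% = vehicle wells with protein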
Target sequence (O75030 whole entry, looked up): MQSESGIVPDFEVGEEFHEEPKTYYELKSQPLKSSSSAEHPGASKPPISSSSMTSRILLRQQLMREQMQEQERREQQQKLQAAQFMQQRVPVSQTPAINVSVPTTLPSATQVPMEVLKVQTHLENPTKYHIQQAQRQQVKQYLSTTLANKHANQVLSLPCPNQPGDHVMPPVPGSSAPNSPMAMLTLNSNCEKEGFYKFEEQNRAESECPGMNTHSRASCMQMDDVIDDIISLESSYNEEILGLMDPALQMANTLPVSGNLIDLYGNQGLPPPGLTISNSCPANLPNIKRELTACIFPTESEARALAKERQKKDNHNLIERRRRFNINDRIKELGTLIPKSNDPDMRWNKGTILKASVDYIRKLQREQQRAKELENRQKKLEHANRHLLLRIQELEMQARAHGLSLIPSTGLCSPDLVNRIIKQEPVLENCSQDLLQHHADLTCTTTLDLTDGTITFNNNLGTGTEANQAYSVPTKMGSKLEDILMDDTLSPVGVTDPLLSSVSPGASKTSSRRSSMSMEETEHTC
GPR151 ag: activators of human GPR151. PathHunter beta-arrestin GPR151 cells, luminescence. activation, % at 11.2 µM. 1% of 650,000 active. AID 1508602; in the data active = activation above about 4.9%;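 also: 0% = median of compound wells and 100% = cells with positive control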
Active calls of the source: *; / = no result shown. Most compounds without a hit are left out; they make up all but 3.4% or so of the library.

SMILES	TEAD-YAP inh	FBW7 activator	MITF inh	GPR151 ag
Cn1cc(CN(CCO)CCO)c(-c2ccc(C3CCCCC3)cc2)n1	4	0	3	2
O=C1C(c2ccc3ccccc3n2)=C(O)c2ccccc21	-3	0	4	-4
O=C(NC1CCCCC1)c1ccc(F)cc1F	-22	0	6	0
CC(C)c1cc(=O)[nH]c(-n2nc(C3CC3)cc2NC(=O)C(C)(C)C)n1	57*	-1	3	1
COc1ccc(C(=O)Nn2c(C)nc3ccccc3c2=O)cc1	6	0	2	-1
O=C1CCCN1CCCNc1nc(N2CCOCC2)nc2c1ncn2-c1ccsc1	57*	0	-1	0
COc1ccc(-n2ncc3c(N4CCCC4)ncnc32)cc1	25	0	2	2
O=C(O)c1ccc(C(=O)O)c(-c2ccccc2)c1	3	0	8	0
c1cnc2ccc(Nc3nccc(Nc4ccc(N5CCOCC5)cc4)n3)cc2c1	82*	0	24	5
Nc1ncnc(N/N=C/c2ccc(O)cc2)c1[N+](=O)[O-]	68*	0	-2	-3
NC(=O)c1ccccc1Nc1cc(NC(=O)Cc2ccc(CN3CCOCC3)cc2)ncc1Cl	99*	0	4	0
CCN(CC)c1ccc(N2CCN(S(=O)(=O)c3cc(C)ccc3OC)CC2)nn1	54*	0	9	1
COc1cccc(CSc2nc3ccncc3[nH]2)c1	69*	0	-3	-1
O=S(=O)(NCc1cn2ccccc2n1)c1ccc(Oc2ccccc2)cc1	16	0	-8	-1
COC(=O)C(C)N1C(=O)S/C(=C/c2ccc(Cl)cc2)C1=O (configuration not stated)	-16	0	-2	0
N[C@H](Cc1cccc(F)c1)c1nc2ccc(-c3cn[nH]c3)cc2c(=O)[nH]1	68*	-1	8	1
Cc1cccc(CC(=O)Nc2cnn(-c3cccc(C(=O)Nc4ccc(CN)cc4)c3)c2)c1	2	0	18	-1
COc1ccc(S(=O)(=O)N(CC(=O)N2CCCCC2)Cc2ccccc2)cc1OC	7	1	6	3
Cc1c(C(=O)NC2CCCCC2)sc2ncn(CC(=O)N3CCCCC3C)c(=O)c12 (configuration not stated)	0	2.0*	22	0
CCOCCOC(=O)c1[nH]c2c(c1C)C(=O)CC(c1cc(OC)c(OC)c(OC)c1)C2 (configuration not stated)	42*	0	-3	2
O=C(Nc1ccccc1)c1ccc(F)c(S(=O)(=O)NC2CCCCC2)c1	12	0	4	1
Nc1nnc(SCC(=O)Nc2nnc(SCC(=O)Nc3ccc(Cl)c(Cl)c3)s2)s1	3	0	-7	0
N#Cc1cc(-c2ccnc(Nc3ccc(-n4cnc(-c5ccccn5)n4)cc3)n2)cc(N2CCCC(O)C2)c1 (configuration not stated)	50*	0	9	1
O=C1CCCN1CCCNc1nc(N2CCCC2CO)nc2c1ncn2-c1ccsc1 (configuration not stated)	42*	0	12	-1
O=C(CN1C(=O)[C@@H]2CCCN2C(=O)c2ccccc21)Nc1ccccc1F	8	0	4	-1
SMILES	TEAD-YAP inh	FBW7 activator	MITF inh	GPR151 ag
Cc1cc(N2CCCCC2)nc(NCc2ccccc2)n1	48*	0	-11	2
C=CCn1c(=O)c2c(nc3n(-c4ccccc4C)c(C)c(C)n23)n(C)c1=O	14	0	14	2
Oc1ccc(Nc2nccn3c(-c4ccccc4F)cnc23)cc1	83*	1	10	-2
O=C1OC(c2cc(F)c(F)cc2Cl)=N/C1=C\c1ccc(OCc2ccccc2)cc1	16	0	9	1
COc1cc(/C=C2\NC(=S)NC2=O)cc(Cl)c1OC	3	0	-10	0
O=C1N[C@@H](Cc2ccccc2)C(=O)N2CCN(Cc3ccc(Cl)cc3)C[C@H]12	2	2.1*	-5	-2
COc1ccc(CNC(=O)C(=O)N/N=C/c2cccc(OC)c2O)cc1	10	0	53*	-1
c1cnc(Nc2nc(NCCN3CCOCC3)c3ncn(-c4ccsc4)c3n2)cn1	66*	0	0	2
Cc1nc2ccccn2c1C(=O)N1CCN(c2cccc(C(F)(F)F)c2)CC1	58*	0	3	5
O=C(Nc1ccc(O)c(C(=O)O)c1)c1ccc(Br)cc1	5	0	5	-2
CS(=O)(=O)c1ccc(N2CCN(C(=O)C3CCCCC3)CC2)c(F)c1	5	0	0	-1
COc1cc(NS(=O)(=O)c2ccc(NC(C)=O)cc2)c(OC)cc1Cl	52*	0	6	0
Cc1ccccc1C(=O)c1ccc(O)cc1O	1	0	-6	1
CNS(=O)(=O)c1ccc(NC(=O)/C=C/c2ccco2)cc1	-9	0	-3	0
CC(C)n1c(/C=N/Nc2nc3ccccc3[nH]2)nc2ccccc21	37*	0	11	0
O=C(CCNC(=O)OCc1ccccc1)NC1CCCCC1	7	1	17	1
CS(=O)(=O)Nc1cc(Br)c(O)c(Br)c1	1	0	-16	0
O=C(NC1CCN(Cc2ccccc2)CC1)c1ccnc(N2CCC(N3CCOCC3)CC2)c1	-3	0	4	0
COc1cccc2cc(-c3csc(N)n3)c(=O)oc12	49*	0	0	-9
CCN(CC)CCCOc1ccccc1[N+](=O)[O-]	-12	0	5	0
CCCC(=O)N1CCN(c2ccc(NC(=O)c3ccc(Br)o3)cc2)CC1	60*	0	2	-2
CC1CC(=O)c2cnc(N3CCN(Cc4ccccc4)CC3)nc2C1 (configuration not stated)	-7	1	10	-1
O=C(O)CCNc1nc2ccccc2s1	42*	0	1	0
CCN(CC)c1nc(-c2ccc(C(C)(C)C)cc2)nc2ccccc12	58*	0	5	-2
COc1ccc(-n2c(C)c(C(C)=O)c3cc(OC(=O)c4ccc(C)cc4)ccc32)cc1	48*	1	-5	0
SMILES	TEAD-YAP inh	FBW7 activator	MITF inh	GPR151 ag
COC(=O)c1c(C)oc2ccc(NS(=O)(=O)c3ccc(C)cc3C)cc12	46*	0	-2	4
COc1cc2c(c(OC)c1OC)-c1ccc(OC)c(=O)cc1[C@@H](NC(C)=O)CC2	58*	0	16	-1
COCCNC(=O)c1ccc2c(c1)N=C(C)c1cc(Cl)ccc1S2	57*	0	6	2
COc1cc(C2Nc3ccc(C(=O)c4ccccc4)cc3NC3=C2C(=O)CCC3)cc(OC)c1O (configuration not stated)	68*	0	-11	-1
COc1ccc(C2CC(c3c(O)cc(C)oc3=O)=NCCS2)c(OC)c1 (configuration not stated)	42*	0	-2	0
COc1ccc2c(c1)C(=O)C(OC(=O)NS(=O)(=O)c1ccc(F)cc1)[C@H](c1ccc(OC)c(Br)c1)O2 (some centres not stated)	/	0	2	2

Screening data (PubChem)
